One assay has as its system KB-3-1. Put plainly: Cytotoxic Profiling of Annotated Libraries Using Quantitative High-Throughput Screening (AID 1296008). Also: nearly all actives have a fitted effect of over 60% in size. The conditions noted are these: Five cell lines viability, CellTiter-Glo ATP luminescence, 48-72 h; max response: hits give low values. The method in brief: (§1)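 Cytotoxicity was measured as CellTiter-Glo ATP luminescence, read after 10 min at room temperature. Compound treatment of the cells lasted 48 or 72 hr at 37 degrees Celsius in a qHTS format.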
A general note: ATP-based viability assays read luminescence as a measure of living cells.

For another assay, the system named is NIH3T3. The assay is described as above. The note with it: Five cell lines viability, CellTiter-Glo ATP luminescence, 48-72 h; max response: hits give low values. The method in brief:
as §1

Drawing on PubChem BioAssay (NCATS), this text covers max response, Potency and outcome for 48 molecules.

Records with an inconclusive call do not appear. Unmarked numbers belong to inactive results. Active and inactive are the calls of the source. Calls follow the shape of the dose curve; as a rule, active = well fitted inhibition curve with a large enough effect; inconclusive = small, poorly fitted or top-dose-only effect; inactive = flat fitted curve, though single readings scatter. Where a SMILES comes first, the peptide text is derived from it. [ ]: non-standard residue; d: D form. ξ: configuration not given here. ξLac(3-iPr) = CC(C)CC(O)C(=O)O; NMeV = CN[CH](C(=O)O)C(C)C; βAla = NCCC(=O)O
% is scaled to controls: 0 for no effect and ±100 for the full control effect; potency is read from the fitted curve at half-maximal effect.

Turning to `CC(C)CC1OC(=O)C2CCCN2C(=O)CCNC(=O)C(Cc2ccccc2)NC(=O)C(C(C)C)N(C)C(=O)C(C(C)C)N(C)C1=O` (stereo not given) (cyclo([ξLac(3-iPr)][NMeV][NMeV]F[βAla]P); configuration not given here), the values for the max response in the assay with KB-3-1 and in the assay with NIH3T3 were 3.73% and 0.588%, respectively. With `CCN1CCN(Cc2ccc(NC(=O)Nc3ccc(Oc4cc(NC)ncn4)cc3)cc2C(F)(F)F)CC1`, the Potency in the assay with KB-3-1 is 6.51 µM (active). Further, the max response with NIH3T3 is -75.2%.

In the case of `CC(=O)OC12COC1CC(O)C1(C)C(=O)C(O)C3=C(C)C(OC(=O)C(O)C(NC(=O)OC(C)(C)C)c4ccccc4)CC(O)(C(OC(=O)c4ccccc4)C21)C3(C)C` (stereo not given), the Potency with KB-3-1 was 0.0018 µM (active); in the assay with NIH3T3, 0.0164 µM (active). As for `O=C(O)/C=C/c1ccc(O)c(O[C@@H]2O[C@H](CO)[C@@H](O)[C@H](O)[C@H]2O)c1`, the result in the assay on KB-3-1 was inactive. Besides, the max response in the assay on NIH3T3 is 4.37%. Turning to `CC1OC(O[C@H]2CC[C@@]3(C)C(CC[C@]4(C)C3CC=C3C5CC(C)(C)CC[C@]5(C(=O)OC5OC(CO)C(OC6OC(COC7OCC(O)C(O)C7O)C(O)C(O)C6O)C(O)C5O)CC[C@]34C)C2(C)C)C(O)C(O)C1OC1OCC(OC2OCC(O)C(O)C2O)C(O)C1O` (stereo not given in full), the call in the assay on KB-3-1 was inactive. Besides, the max response in the assay with NIH3T3 was -4.7%. Consider `CC(Oc1cc(-n2cnc3ccc(CN4CCN(C)CC4)cc32)sc1C(N)=O)c1ccccc1C(F)(F)F` (stereo not given), for which the Potency in the assay with KB-3-1 was 0.651 µM (active); in the assay on NIH3T3 it was 8.2 µM (active). For the molecule `C=C1OC2CC(C(=O)O)C=CC2NC1=O` (stereo not given), the max response was 3.04% in the assay with KB-3-1 and 0.0418% in the assay on NIH3T3. Taken in the same sequence, the figures for `C[C@@H]1CN(Cc2ccccc2)C[C@H]1c1nc2c(cnn2C2CCOCC2)c(=O)[nH]1` were 2.05% and -13.9%. In the case of `N=c1nc2n(cc1F)C1OC(CO)C(O)C1O2` (stereo not given), the max response with KB-3-1 was -7.19%. The Potency with NIH3T3 is 2.06 µM (active). As for `Cc1ccc(S(=O)(=O)Nc2ccccc2N2CCCCC2)s1`, the max response in the assay on KB-3-1 is -18.9%; in the assay on NIH3T3, 2.48%.

As for `O=C1CC2(CCCC2)[C@H](O)C(=O)N1CCCCN1CCN(c2ncccn2)CC1`, the max response with KB-3-1 was -7.77%; with NIH3T3 it was -13.6%. `C/C=C1\[C@H](O[C@@H]2O[C@H](CO)[C@@H](O)[C@H](O)[C@H]2O)OC=C2C(=O)OCCc3ccc(O)c(c3)Oc3ccc(cc3)CCOC(=O)C[C@H]21`: the max response in the assay with KB-3-1 is -9.35%; with NIH3T3 it was -1.53%. As to `Cc1ccc(NC(=O)Nc2cc(C(F)(F)F)ccc2F)cc1Nc1ccc2c(c1)NC(=O)/C2=C\c1ccc[nH]1`, the Potency with KB-3-1 was 20.6 µM (active); in the assay on NIH3T3, 18.4 µM (active). For `O=C(O)c1ccc(CN2CCC(CN[C@@H]3C[C@H]3c3ccccc3)CC2)cc1`, the max response with KB-3-1 was 6.54%; with NIH3T3 it was -26%. On to `CC(=O)O[C@H]1C[C@@]2(C)[C@@H](CC[C@H]3[C@@]4(C)C=CC(=O)[C@@H](C)[C@@H]4[C@H](O)C(=O)[C@@]32C)/C1=C(/CCC=C(C)C)C(=O)O`, for which the max response is 4.45% with KB-3-1 and -3.01% with NIH3T3.

With `Nc1ncnc2c([C@@H]3N[C@H](CO)[C@@H](O)[C@H]3O)c[nH]c12`, the max response is 5.62% in the assay on KB-3-1 and -4.07% in the assay on NIH3T3. In the case of `CO[C@H]1/C=C/[C@@](C)(O)/C=C/C(=O)O[C@H](C)[C@@H](C)CC/C=C/1C`, the max response in the assay with KB-3-1 is -8.74%. Besides, in the assay with NIH3T3, the Potency is 3.21 µM (active). For the molecule `C[C@H](NC(c1cccc(C[P+](=O)O)c1)[C@H](C)O)c1ccc(Cl)c(Cl)c1` (stereo not given in full), the outcome in the assay on KB-3-1 was inactive. For the same molecule, the max response in the assay with NIH3T3 is 3.54%.

As for `CC(C)C(CO)Nc1nc(Nc2ccc(C(=O)O)c(Cl)c2)c2ncn(C(C)C)c2n1` (stereo not given), the max response in the assay with KB-3-1 is 1.82%; in the assay on NIH3T3, -3.63%.

Take `CC(C)C(CO)Nc1nc(Nc2cc(N)cc(Cl)c2)c2ncn(C(C)C)c2n1` (stereo not given): the Potency in the assay with KB-3-1 is 10.3 µM (active); in the assay on NIH3T3, 3.66 µM (active).

As to `CNC(=S)NS(=O)(=O)c1cc(CCNC(=O)c2cc(Cl)ccc2OC)ccc1OC`, the figures for the max response in the assay with KB-3-1 and in the assay on NIH3T3 were -4.17% and -5.29%, respectively. In the case of `Cc1cc(-c2cc(O)ccc2Cl)cc2nnc(Nc3ccc(OCCN4CCCC4)cc3)nc12`, the Potency is 4.61 µM (active) in the assay with KB-3-1 and 11.6 µM (active) in the assay with NIH3T3. Consider `O=C(Nc1ccc(-c2ccncc2)cc1)N[C@H](CO)c1ccccc1`, for which the outcome in the assay on KB-3-1 was inactive. In the assay on NIH3T3, the max response was -5.95%. With `C/C(=C\CCC(C)CCO)C(=O)O[C@@H]1[C@@H](O)[C@H](OC2OC=C(C(=O)O)C3CCC(C)(O)C23)O[C@H](CO)[C@H]1O` (stereo not given in full), the result in the assay with KB-3-1 was inactive. Moreover, the max response in the assay with NIH3T3 was -17.6%. Take `CCO[C@@H]1OC(=O)C[C@@H]1NC(=O)[C@@H]1CCCN1C(=O)[C@@H](NC(=O)c1ccc(N)c(Cl)c1)C(C)(C)C`: the max response in the assay with KB-3-1 was 2.91%; with NIH3T3 it was -4.45%. In the case of `COc1cc(C2c3cc4c(c(O)c3CC(CO)C2C(=O)O)OCO4)cc(OC)c1O` (stereo not given), the Potency is 2 µM (active) with KB-3-1 and 2.82 µM (active) in the assay on NIH3T3. As for `CC(C)(C)c1cc(Br)cc([C@H](CC(=O)O)NC(=O)CNC(=O)c2cc(O)cc(NC3=NCC(O)CN3)c2)c1` (stereo not given in full), the max response with KB-3-1 was 3.01%. For the molecule `CC1=CC(=O)[C@H]2C(C)(C)CCC[C@]2(C)[C@@]1(O)CO`, the max response in the assay with KB-3-1 is 7.19%; in the assay on NIH3T3 it was 3.55%. For `CC1(O)CC(O)C2(O)C=COC(O[C@@H]3O[C@H](CO)[C@@H](O)[C@H](O)[C@H]3O)C12` (stereo not given in full), the figures for the max response with KB-3-1 and in the assay on NIH3T3 were 0.806% and -15.6%, respectively. As to `CC(C)Oc1ccc(C(=O)NC(CNC(=O)CN(C)C)Cc2ccc(-c3cn4cccc(C(C)O)c4n3)cc2)cc1Cl` (stereo not given), in the assay with KB-3-1, the Potency was 0.146 µM (active). Moreover, the max response in the assay on NIH3T3 is -19.5%. Turning to `C[S+](CC[C@H](N)C(=O)[O-])C[C@H]1O[C@@H](n2cnc3c(N)ncnc32)[C@H](O)[C@@H]1O` (stereo not given in full), the results for the max response with KB-3-1 and in the assay on NIH3T3 were 3.65% and -4.29%, respectively. With `CCOC(=O)CCN(C(=O)c1ccc2c(c1)nc(CNc1ccc(C(=N)N)cc1)n2C)c1ccccn1`, the max response in the assay on KB-3-1 was -6.67%; with NIH3T3 it was -4.58%.

Consider `C/C=C/c1ccc2oc(-c3ccc(O)c(OC)c3)c(C)c2c1`, for which the max response was 6.52% in the assay with KB-3-1 and -2.29% in the assay on NIH3T3.

`C=C1CC23CC1CCC2C12OC(=O)C(C)(CCC1O)C2C3C(=O)O` (stereo not given): the molecule was called inactive with KB-3-1. Moreover, the max response with NIH3T3 is 3.76%. Turning to `CC1C(=O)CC2C3CCC(C(=O)O)C12CC3(C)CO` (stereo not given), the max response in the assay with KB-3-1 is 0.285%; in the assay with NIH3T3 it was -4.76%. With `CC1(C)CC[C@]2(C(=O)O[C@@H]3O[C@H](CO)[C@@H](O)[C@H](O)[C@H]3O)CC[C@]3(C)C(=CCC4[C@@]5(C)C[C@@H](O)[C@H](O)[C@](C)(C=O)C5CC[C@]43C)[C@@H]2[C@@H]1O` (stereo not given in full), the call in the assay on KB-3-1 was inactive. Besides, in the assay on NIH3T3, the max response is 0.296%. With `C=CC1C(OC2OC(CO)C(O)C(O)C2O)OC=C2C(=O)N3C(C(=O)O)Cc4c([nH]c5ccccc45)C3CC21` (stereo not given), the results for the max response with KB-3-1 and in the assay on NIH3T3 were 6.21% and -3.8%, respectively. In the case of `N[C@@]1(C(=O)O)CC[C@H]2[C@H](C(=O)O)[C@H]21`, the max response with KB-3-1 is 2.99%; with NIH3T3, 4.48%. On to `COc1cc2ncnc(Nc3ccc(O)cc3)c2cc1OC`, for which the max response in the assay on KB-3-1 is 3.01%; with NIH3T3, 2.24%. Take `CC(C)NCC(C(=O)N1CCN(c2ncnc3c2C(C)CC3O)CC1)c1ccc(Cl)cc1` (stereo not given): the max response with KB-3-1 was -24.2%; in the assay on NIH3T3, 3.08%.

For the molecule `Cn1c(=O)cc(N2CCCC(N)C2)n(Cc2cc(F)ccc2C#N)c1=O` (stereo not given), the max response was -0.0728% in the assay with KB-3-1 and -2.76% with NIH3T3. Consider `COc1cc(O)cc(C)c1C(=O)OC1C(CO)OC(OC2C(O)C(O)C(O)C(O)C2O)C(O)C1O` (stereo not given), for which the figures for the max response in the assay with KB-3-1 and with NIH3T3 were 2.63% and -8.82%, respectively. Consider `O=C(c1cc2c(cc1F)OC(c1ccc(F)cc1)(c1ccc(Cl)cc1Cl)O2)N1CCOCC1` (stereo not given), for which, in the assay with KB-3-1, the Potency is 13 µM (active). Besides, the max response with NIH3T3 was -3.07%.

On to `O=C1CSc2ccccc2N1Cc1cccc(C(F)(F)F)c1`, for which the max response in the assay with KB-3-1 was -14%; with NIH3T3, 4.03%. As for `COc1c2ccoc2cc2oc(CO[C@@H]3O[C@H](CO)[C@@H](O)[C@H](O)[C@H]3O)cc(=O)c12`, the max response with KB-3-1 is -1.43%; in the assay on NIH3T3 it was -8.92%. For `Cc1oc2ccccc2c1CNC(=O)NCc1cccs1`, the max response in the assay with KB-3-1 was -11.8%; in the assay with NIH3T3 it was -4.16%. Take `N#Cc1c(Oc2ccc(F)c(NC(=O)Cc3cccc(C(F)(F)F)c3)c2)ccc2nc(NC(=O)C3CC3)sc12`: the figures for the Potency in the assay on KB-3-1 and in the assay with NIH3T3 were 16.4 µM (active) and 1.46 µM (active), respectively.

`COc1ccc(Cl)c(Nc2nc3ccccc3nc2NS(=O)(=O)c2cccc(NC(=O)C(C)(C)N)c2)c1`: the values for the max response in the assay with KB-3-1 and in the assay on NIH3T3 were -5.68% and -15.2%, respectively.
